Assay [1] deals with Mitogen-activated protein kinase 10 (Mus musculus) (UniProt Q61831). In words: JNK3 AlphaScreen Assay (AID 530; active = well fitted curve in either direction with a large enough effect, not every such curve was filed as active;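 note: kinase came from lysate of stimulated human HepG2 cells; signal reports phosphorylation of biotinylated GST-cJun 1-79 at Ser73 with 10 µM ATP; % is set by controls: 0 for no effect and ±100 for the full control effect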). The method, boiled down: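 Room-temperature AlphaScreen kinase assay; pre-activated HepG2 lysate as JNK3 source, biotin-GST-cJun(1-79) substrate, 10 uM ATP, compound 15 min preincubation.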
In general terms: In Alpha technology, singlet oxygen from a donor bead excites a nearby acceptor bead.

Assay [2] in a line: Cell Viability - N2a (AID 540).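 Note: plate controls were DMSO alone for no effect and tamoxifen control for full effect; nearly all actives have a fitted effect of over 45% in size.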 As to conditions: N2a mouse neuroblastoma cell viability; at 92.2 µM (top of the series). In a few lines: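 Mouse neuroblastoma N2a cells (1500/well) were preincubated 5 hr at 37 °C, then exposed to compounds for 40 hr at 37 °C in complete medium. Viability was read as intracellular ATP by CellTiter-Glo luminescence; AC50 from Hill fits.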
A short description of assay [3]: Cell Viability - NIH 3T3 (AID 541).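 For activity change, negative = cytotoxicity: plate controls were DMSO alone for no effect and tamoxifen positive control for full effect.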 Note: nearly all actives have a fitted effect of over 25% in size. Note: potency is the fitted concentration of half-maximal effect. To be noted: NIH 3T3 cell viability, qHTS; activity change, negative = cytotoxicity: at 92.2 µM (top of the series). In a few lines: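 NIH 3T3 mouse embryo fibroblasts (1000 cells/well) were plated in complete medium and treated with compound for 40 hr at 37 °C. Viability was read as intracellular ATP by CellTiter-Glo luminescence; AC50 values came from Hill-equation fits of concentration-response data.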
On the technique in general: In qHTS, concentration-response curves come from the screen itself.

A short description of assay [4]: Cell Viability - H-4-II-E (AID 543). Note: nearly all actives have a fitted effect of over 35% in size. Note: potency is the fitted concentration of half-maximal effect. In a few lines:
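Rat hepatoma H-4-II-E cells (1500/well) were plated, incubated 5 hr at 37 °C, then exposed to compounds for 40 hr at 37 °C. Cellular ATP was read by CellTiter-Glo luminescence; AC50 came from Hill-equation fits of concentration-response data.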

Assay [5] is described as follows: Cell Viability - SH-SY5Y (AID 544). Note: nearly all actives have a fitted effect of over 55% in size. Note: potency is the fitted concentration of half-maximal effect. As to conditions: SH-SY5Y neuroblastoma cell viability; viability change, negative = cytotoxic: at 92.2 µM (top of the series). In a few lines:
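Human neuroblastoma SH-SY5Y cells (1500/well) in complete medium were exposed to compounds for 40 hr at 37 °C; intracellular ATP was then quantified by CellTiter-Glo luminescence after 20 min at room temperature. AC50 came from Hill-equation concentration-response fits.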

The nature of assay [6]: Cell Viability - Renal Proximal Tubule (AID 545). Note: nearly all actives have a fitted effect of over 40% in size. To be noted: renal proximal tubule cells viability; at 91.7 µM (top of the series) unless noted. In a few lines:
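In this qHTS format, normal rat kidney-derived proximal tubule cells in complete culture medium receive compound titrations, then sit 40 hours at 37 °C before luciferase-based ATP quantitation; potency is reported as AC50 from concentration-response curves.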

The nature of assay [7]: Cellular Toxicity (caspase-3) HepG2 (AID 654).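 For caspase-3 activation: cells exposed to compound for 16 hours before reading; 0% = DMSO alone and 100% = caspase signal from 100 µM tamoxifen.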 Note: potency is the fitted concentration of half-maximal effect. The method, boiled down: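 HepG2 cells (1500/well) in complete medium were treated with compounds for 16 hr at 37 °C. Caspase-3/7 activity was then read as luminescence from peptide-aminoluciferin cleavage. AC50 came from Hill fits, normalized to DMSO and 100 uM tamoxifen.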
Assay [8] is described as follows: Cellular Toxicity (caspase-3) Jurkat (AID 655).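 Note: cells exposed to compound for 16 h at 37 °C before reading.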 Note: potency is the fitted concentration of half-maximal effect. As to conditions: Jurkat caspase-3 activation, luminescence; caspase-3 activation: at 92.2 µM (top of the series), DMSO = 0%, tamoxifen = 100%. In a few lines:
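qHTS in human Jurkat T-cell leukemia line: 16 hr compound treatment at 37 °C, caspase-3/7 activity measured by Caspase-Glo luminescence. AC50 derived from Hill equation.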

Assay [9] is described as follows: Cellular Toxicity (caspase-3) HUV-EC-C (AID 656). The method, boiled down:
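Concentration-dependent caspase 3/7 induction was assessed in HUV-EC-C cells exposed for 16 hours. Data scaled between DMSO and tamoxifen (100 uM) controls.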

Assay [10] in a line: Cellular Toxicity (caspase-3) SHSY5Y (AID 657).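 Note: cells exposed to compound for 16 hours at 37 °C.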 Note: potency is the fitted concentration of half-maximal effect. The method, boiled down:
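Readout: caspase-cleaved peptide-aminoluciferin substrate driving luciferase light in SH-SY5Y neuroblastoma cells after 16 h treatment. Response normalized to DMSO and 10 uM staurosporine controls.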

Assay [11] is described as follows: Cellular Toxicity (caspase-3) BJ (AID 658).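 Note: 0% = DMSO basal and 100% = 10 µM staurosporine.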 In a few lines: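 Readout: Caspase-Glo 3/7 luminescence increase in BJ cells after 16 hr treatment at 37 °C. Staurosporine and tamoxifen served as positive controls; AC50 values came from Hill modelling of data normalized to DMSO and 10 uM staurosporine.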
The nature of assay [12]: Cellular Toxicity (caspase-3) MRC-5 (AID 659).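 Note: 0% = DMSO basal and 100% = 10 µM staurosporine.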 In a few lines:
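Concentration-dependent caspase 3/7 activation is measured in human normal lung fibroblasts (MRC-5) following 16-hour treatment. AC50 values come from standard Hill-equation modeling of luminescence normalized to DMSO and 10 uM staurosporine.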

Assay [13] is described as follows: Cellular Toxicity (caspase-3) H-4-II-E (AID 663).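 Note: cells exposed to compound for 16 hr before readout.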 To be noted: H-4-II-E rat hepatoma, scaled: DMSO 0%, 100 µM tamoxifen 100%; at 92.2 µM (top of the series). In a few lines: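 Apoptosis induction is scored as increased luminescence from caspase 3/7 substrate cleavage in rat hepatoma H-4-II-E cells exposed to compound for 16 hr. Activity is scaled between DMSO and 100 uM tamoxifen.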

The nature of assay [14]: Cell Viability - Mesenchymal (AID 546).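 Note: cells exposed to compound for 40 hours before reading.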 In a few lines:
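AC50 values reflect the drop in intracellular ATP in a human kidney mesenchymal line derived from normal glomeruli. Treatment lasts 40 hr at 37 °C in complete medium, and the signal comes from CellTiter-Glo luminescence.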

Assay [15] is described as follows: Cellular Toxicity (caspase-3) Mesangial (AID 660).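 Note: cells exposed to compound for 16 h before the caspase read.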 In a few lines: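 Human renal glomerular mesangial cells (1000/well) were treated with compounds for 16 h at 37 °C in complete medium, then caspase 3/7 activity was read by Caspase-Glo luminescence. Data were normalized to DMSO and 100 uM tamoxifen; AC50 from Hill fits.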
Assay [16] in a line: Cellular Toxicity (caspase-3) SK-N-SH (AID 661).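 Note: 0% = DMSO basal and 100% = 10 µM staurosporine.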 In a few lines: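 SK-N-SH human neuroblastoma cells (1500/well) were treated with compounds for 16 hr at 37 °C in complete medium; caspase 3/7 activity was read by Caspase-Glo luminescence. AC50 came from Hill fits of data normalized to DMSO and 10 uM staurosporine.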
Assay [17] concerns the target Glucocorticoid receptor (Homo sapiens) (UniProt P04150). In words: GR-GFP Redistribution (AID 450;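 active = compounds whose dose series gives a full or clear partial fitted curve of increased nuclear translocation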; note: potency is the fitted concentration of half-maximal effect). As to conditions: U2OS GR-GFP nuclear translocation, laser cytometry, 2 h.
Assay [18] can be described thus: Cell Viability - HUV-EC-C (AID 542). Note: % is set by controls: 0 for no effect and ±100 for the full control effect; nearly all actives have a fitted effect of over 35% in size. The method, boiled down:
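HUV-EC-C normal human vascular endothelial cells, 1000 cells/well, pre-incubated 5 hr at 37 °C, then exposed to compounds for 40 hr at 37 °C in complete medium. Viability measured as intracellular ATP by CellTiter-Glo luminescence; AC50 from Hill fits.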

Assay [19] deals with 3',5'-cyclic-AMP phosphodiesterase 4B (Homo sapiens) (UniProt Q07343). In words: qHTS Assay for Inhibitors of PDE-IV (AID 607; active = well fitted activation curve with a large enough effect in the main read-out, with a control signal flat, not every such curve was filed as active; note: % of control where 0% means no effect). In a few lines: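 ACTOne HEK293 cells carry a modified cAMP-gated CNG channel and express endogenous PDE4; plated 1000 cells/well, compounds up to 22.9 uM final. Membrane-potential dye fluorescence (ex 535/em 590) was read; parental cells received 10 uM forskolin + 100 uM RO 20-1724.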
3',5'-cyclic-AMP phosphodiesterase 4B (Homo sapiens), sequence (Q07343 whole entry, looked up): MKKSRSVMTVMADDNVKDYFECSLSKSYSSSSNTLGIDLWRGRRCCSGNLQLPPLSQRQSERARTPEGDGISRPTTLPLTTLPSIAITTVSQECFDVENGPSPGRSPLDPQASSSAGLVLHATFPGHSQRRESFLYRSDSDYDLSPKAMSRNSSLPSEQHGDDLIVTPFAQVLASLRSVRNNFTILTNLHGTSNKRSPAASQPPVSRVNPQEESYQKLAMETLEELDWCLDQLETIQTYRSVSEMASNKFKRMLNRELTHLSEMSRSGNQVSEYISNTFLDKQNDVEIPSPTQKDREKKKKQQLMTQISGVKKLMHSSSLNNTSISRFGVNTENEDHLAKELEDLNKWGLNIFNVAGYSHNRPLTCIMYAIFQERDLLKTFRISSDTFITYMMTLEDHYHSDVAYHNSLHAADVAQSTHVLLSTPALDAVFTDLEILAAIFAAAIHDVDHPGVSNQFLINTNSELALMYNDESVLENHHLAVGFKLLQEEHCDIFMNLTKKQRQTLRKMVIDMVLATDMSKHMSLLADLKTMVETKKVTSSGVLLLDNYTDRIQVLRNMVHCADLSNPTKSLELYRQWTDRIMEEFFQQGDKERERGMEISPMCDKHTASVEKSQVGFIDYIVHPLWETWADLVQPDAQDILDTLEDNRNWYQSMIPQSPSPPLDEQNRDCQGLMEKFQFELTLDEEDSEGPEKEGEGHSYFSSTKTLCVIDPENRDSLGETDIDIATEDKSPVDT

Where “and” joins values, the source holds several entries; their conditions need not be identical. Identical values can stand only once. Values without a mark were called inactive. Inconclusive results are not listed. Calls of active or inactive are those of the source. Unless noted, calls come from the whole dose curve; as a rule, active = well fitted curve in the direction sought with a large enough effect; inconclusive = small, poorly fitted or top-dose-only effect, or another doubt; inactive = no such curve, though single readings can be large; an effect the other way counts as inactive or inconclusive.

Glucocorticoid receptor (Homo sapiens), sequence (P04150 whole entry, looked up): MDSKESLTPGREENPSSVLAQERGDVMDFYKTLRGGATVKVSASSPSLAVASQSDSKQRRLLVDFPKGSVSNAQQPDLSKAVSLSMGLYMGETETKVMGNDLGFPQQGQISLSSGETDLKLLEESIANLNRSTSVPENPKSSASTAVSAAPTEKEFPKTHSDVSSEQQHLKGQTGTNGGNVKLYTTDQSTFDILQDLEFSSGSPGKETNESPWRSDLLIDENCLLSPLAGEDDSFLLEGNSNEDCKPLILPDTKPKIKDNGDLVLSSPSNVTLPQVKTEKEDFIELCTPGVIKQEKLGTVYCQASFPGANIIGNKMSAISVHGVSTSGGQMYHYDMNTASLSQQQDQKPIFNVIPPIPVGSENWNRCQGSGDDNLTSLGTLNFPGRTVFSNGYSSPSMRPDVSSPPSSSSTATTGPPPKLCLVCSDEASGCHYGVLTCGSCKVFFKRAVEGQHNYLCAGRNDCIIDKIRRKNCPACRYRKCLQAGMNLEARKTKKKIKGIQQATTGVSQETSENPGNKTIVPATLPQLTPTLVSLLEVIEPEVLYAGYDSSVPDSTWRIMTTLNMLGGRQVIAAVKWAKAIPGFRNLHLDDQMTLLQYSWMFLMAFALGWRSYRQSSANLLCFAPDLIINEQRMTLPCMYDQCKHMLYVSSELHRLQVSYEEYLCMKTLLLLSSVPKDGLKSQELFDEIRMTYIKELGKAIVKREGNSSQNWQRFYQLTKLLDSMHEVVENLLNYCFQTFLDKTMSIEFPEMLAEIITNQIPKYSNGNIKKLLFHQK

Consider `N[C@@H](Cc1ccc(N(CCCl)CCCl)cc1)C(=O)O`, for which the result in assay [1], in assay [9], in [11] and in assay [12] was inactive. Moreover, the results for the activity change, negative = cytotoxicity in assay [2], in [3] and in assay [6] were -94.8% (active), -113% (active) and -104% (active), respectively. The Potency in [4] was 50.1 µM (active); in assay [5] it was 0.251 µM (active); in assay [7] it was 31.6 µM (active); in [8], 25.1 µM (active); in assay [10], 2.51 µM (active). Also, the caspase-3 activation in assay [13] is 116% (active).

As to `C[C@]12C/C(=C/O)C(=O)C[C@@H]1CC[C@@H]1[C@@H]2CC[C@@]2(C)[C@H]1CC[C@]2(C)O`, the call in assay [1], in assay [14], in assay [9], in assay [11], in assay [12] and in assay [15] was inactive. Also, the outcome in assay [16] was inactive. Further, the results for the activity change, negative = cytotoxicity in assay [3] and in assay [6] were -114% (active) and -89.1% (active), respectively. In assay [5], the viability change, negative = cytotoxic was -95.9% (active). For the same compound, the caspase-3 activation in [8] was 15%. Further, the Potency result in [10] was “inactive”.

For the compound `CNCC(O)c1ccc(O)cc1` (configuration not stated), in [17], the Potency was over 20.6 µM. The activity change, negative = cytotoxicity in assay [2] was -10.6%; in assay [3] it was 2.22%; in assay [6] it was -6.79%. Also, the compound was called inactive in assay [18], in assay [14], in assay [9], in assay [11], in assay [12] and in [15]. In assay [16], the call was inactive. Besides, the Potency entry in [4], in assay [7] and in assay [10] was “inactive” each time. The viability change, negative = cytotoxic in assay [5] is -15.7%. Also, the caspase-3 activation is 2.25% in assay [8] and -0.124% in assay [13].

Turning to `O=c1[nH]c2ccccc2n1CCCN1CCC(n2c(=O)[nH]c3cc(Cl)ccc32)CC1`, the result in [1] and in [19] was inactive.

Consider `NCC(O)c1ccc(O)cc1` (configuration not stated), for which the outcome in assay [1], in assay [18], in assay [14], in assay [9], in assay [11] and in assay [12] was inactive. The compound was classed as inactive in [15] and in assay [16]. Besides, the activity change, negative = cytotoxicity is -14.9% in assay [2], -28.6% in assay [3] and -6.15% in [6]. Further, the Potency result in assay [4], in assay [7] and in [10] was “inactive” throughout. The viability change, negative = cytotoxic in assay [5] is -12.1%. For the same compound, the caspase-3 activation in assay [8] is -0.0147%; in assay [13], -0.161%.

As to `Oc1cccc2cccnc12`, the call in assay [1], in [14], in assay [19], in [9], in [11] and in assay [12] was inactive. In addition, in assay [16], the compound was classed as inactive. The activity change, negative = cytotoxicity was -89.1% (active) in assay [2]; -13.9% and -16.1% in assay [6]. Also, the Potency in [3] was 12.6 µM (active) and 10 µM (active); in [4], 39.8 µM (active); in [5] it was 3.98 µM (active). In addition, the Potency entry in assay [7] and in assay [10] was “inactive” in each case. The caspase-3 activation was 7.85% and 22.6% in assay [8]; 5.58% and 5.31% in assay [13].

The values above are taken from PubChem BioAssay (NCATS).
